The results in this text go back to PubChem BioAssay.

The nature of experiment [1]: reducers of endogenous Her2 protein level, primary screen, SKBR3 breast tumor cells, AlphaScreen, ATP viability (AID 461;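 active = Her2 level under about 52% in both replicate screens, with viability over 70% of control, limit read from the data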;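 as to Her2 level: lower value means less Her2 protein in the cells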;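 as to viability: percent of carrier control wells set as 100% viability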). The conditions noted are these: 18-24 h, measured here: SKBR3 viability, ATP luminescence, at 10 µM. (In general: Bead proximity is the source of the signal in Alpha formats.)
For experiment [2], the target named is Receptor tyrosine-protein kinase erbB-2 (Homo sapiens) (UniProt P04626). Described as above. The conditions noted are these: 18-24 h, at 10 µM, stronger effect = lower value.
Experiment [3] can be described thus: SK-BR-3 cell growth inhibitors, pilot screen, 24 h, human (AID 572;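 active = viability at or below 10% of carrier control in both of two separate runs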;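 also: compound exposure lasted between 18 and 24 h rather than exactly 24 h; 100% = carrier-treated control wells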). The following applies: SK-BR-3 viability, CellTiter-Glo luminescence, at 10 µM, stronger effect = lower value.
Experiment [4] in a line: HUVEC growth inhibition – cell-based, human, primary screen (AID 575).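 Also: 100% = median of untreated cell wells with 0.1% DMSO on each plate.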 The conditions noted are these: HUVEC proliferation, CellTiter-Glo luminescence, 72 h; at 10 µM; stronger effect = lower value.
Experiment [5] is described as follows: growth inhibitors of H69AR lung tumor, primary screen, human, duplicate replicates (AID 580;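 active = viability at or under a set limit in both replicates, limit being median viability minus 3 SD, cut at about 48% in these data, passing the limit was not always enough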;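 also: 100% = mean luminescence of untreated wells and 0% = no signal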). The following applies: H69AR lung tumor cells viability, ATP luminescence, 72 h; at 10 µM; stronger effect = lower value.
Experiment [6] in a line: reversal of MRP1-mediated doxorubicin resistance, pilot screen, H69AR cells, doxorubicin co-treatment (AID 601;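 active = viability loss from added drug above about 55%, and viability with drug at most 40%, in both replicates, limit read from the data, passing the limit was not always enough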). The conditions noted are these: CellTiter-Glo, 72 h, at 10 µM; for differential viability (reversal): stronger effect = higher value. On the technique in general: In ATP-based viability assays light output follows the ATP content of the culture.
Experiment [7] in a line: 384-well plate pilot, post-Golgi transport modulator project, inhibition of yeast transport mutant growth (AID 636; in the data active = inhibition above about 31%). The conditions noted are these: absorbance 615 nm, about 18 h, stronger effect = higher value.
Experiment [8] in a line: growth suppression of yeast trafficking mutant, preliminary HTS, modulators of trafficking downstream of Golgi apparatus project, 1536-format plate, OD 615 nm (AID 637; in the data active = inhibition above about 30%). The conditions noted are these: yeast transport mutant growth, absorbance 615 nm, 18 h; stronger effect = higher value.
Experiment [9] can be described thus: OD615 S. cerevisiae growth inhibition, permissive medium, pilot counter-assay, permissive growth control for S. cerevisiae lifespan shortening project (AID 705;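 active = growth inhibition above 25% in both replicates, a cutoff set 3 SD above the mean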). The following applies: OD615, 24 h, at 10 µM, stronger effect = higher value.
The nature of experiment [10]: Restrictive medium S. cerevisiae growth inhibition, OD615, pilot screen of yeast lifespan reduction project, restrictive growth control (AID 706;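 active = growth inhibition above a set limit, 3 SD over mean compound inhibition, in both replicates, cut at about 43% in these data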;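 also: modified DeaD lifespan yeast strain shifted to restrictive glucose medium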). The following applies: OD615, 48 h, at 10 µM, stronger effect = higher value.
Experiment [11] in a line: viability gain of MRP-1-high H69AR cells under doxorubicin, pilot screen, MRP-1 activator project, CellTiter-Glo, duplicate (AID 807;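 active = viability increase at or above a cutoff of the median across tested compounds plus 3 SD, cut at about 8.5% in these data, passing the limit was not always enough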;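 also: compound pretreatment 18-22 h then 72 h combined with doxorubicin; 0% = doxorubicin alone and 100% = vehicle without doxorubicin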). The following applies: H69AR viability with doxorubicin, CellTiter-Glo luminescence; at 10 µM; stronger effect = higher value.
A short description of experiment [12]: growth suppression of beta-catenin knockout HCT116, pilot screen, human colon tumor cells (AID 823;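 active = cell viability at or below a set limit in both duplicate runs, the limit being the all-compound median minus 4 SD, cut at about 23% in these data, passing the limit was not always enough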;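 also: 0% = wells killed by 20 µM Hyamine and 100% = untreated DMSO cell wells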). The conditions noted are these: CellTiter-Glo, 60 h, at 10 µM, stronger effect = lower value.
Experiment [13] in a line: growth suppression of PTEN-deleted HCT116, pilot screen, cell-based, HCT116 clonal line, CellTiter-Glo (AID 824;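 active = viability at or below 27.92% in each of two runs, the all-compound median minus 4 SD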;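 also: 0% = 20 µM Hyamine control and 100% = vehicle cell control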). The conditions noted are these: 60 h, at 10 µM, stronger effect = lower value.
The nature of experiment [14]: inhibitors of the yeast RAM network, pilot screen, dse1pr::URA3 reporter, 5-FOA selection (AID 869;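 active = inhibition over a set limit, the all-compound mean plus 3 SD, in both replicate runs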;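 also: 0% = DMSO wells with no growth and 100% = 10 µM 1-NA-PP1 with full growth; RAM network block rescues cells from 5-FOA so hits raise OD615 growth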). The following applies: S. cerevisiae dse1pr::URA3 5-FOA growth, OD615, 2 d; at 10 µM; stronger effect = higher value; strain carries analog-sensitive mutant Cbk1 kinase.
Experiment [15] in a line: RAM signaling pathway blockade in yeast – S. cerevisiae, Pdr1DBD-CYC8 efflux-inhibited sensitized strain, primary screen (AID 1298;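 active = RAM network inhibition above 8.4% in each of two replicates, 3 SD over the compound average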;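 also: 0% = DMSO untreated cells without growth and 100% = 10 µM 1-NA-PP1 full growth; higher means more yeast growth rescued from 5-FOA killing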). The following applies: S. cerevisiae cbk1-as DSE1-URA3 strain, 5-FOA growth OD615, 2 d; at 50 µM; stronger effect = higher value.
Setting [16] is: H69AR cells + 2 uM doxorubicin, measured here: viability with 2 uM doxorubicin, stronger effect = lower value.
[17] abbreviates: H69AR cells, compound alone cytotoxicity.

Inconclusive results are not listed. Active and inactive are the calls of the source.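 The calls were made as follows, unless noted: active = viability at or below 30% in both replicate assays; inconclusive = viability at or below 30% in just one of the two assays; inactive = the rest.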

Chain of Receptor tyrosine-protein kinase erbB-2 (Homo sapiens) (P04626 whole entry, looked up): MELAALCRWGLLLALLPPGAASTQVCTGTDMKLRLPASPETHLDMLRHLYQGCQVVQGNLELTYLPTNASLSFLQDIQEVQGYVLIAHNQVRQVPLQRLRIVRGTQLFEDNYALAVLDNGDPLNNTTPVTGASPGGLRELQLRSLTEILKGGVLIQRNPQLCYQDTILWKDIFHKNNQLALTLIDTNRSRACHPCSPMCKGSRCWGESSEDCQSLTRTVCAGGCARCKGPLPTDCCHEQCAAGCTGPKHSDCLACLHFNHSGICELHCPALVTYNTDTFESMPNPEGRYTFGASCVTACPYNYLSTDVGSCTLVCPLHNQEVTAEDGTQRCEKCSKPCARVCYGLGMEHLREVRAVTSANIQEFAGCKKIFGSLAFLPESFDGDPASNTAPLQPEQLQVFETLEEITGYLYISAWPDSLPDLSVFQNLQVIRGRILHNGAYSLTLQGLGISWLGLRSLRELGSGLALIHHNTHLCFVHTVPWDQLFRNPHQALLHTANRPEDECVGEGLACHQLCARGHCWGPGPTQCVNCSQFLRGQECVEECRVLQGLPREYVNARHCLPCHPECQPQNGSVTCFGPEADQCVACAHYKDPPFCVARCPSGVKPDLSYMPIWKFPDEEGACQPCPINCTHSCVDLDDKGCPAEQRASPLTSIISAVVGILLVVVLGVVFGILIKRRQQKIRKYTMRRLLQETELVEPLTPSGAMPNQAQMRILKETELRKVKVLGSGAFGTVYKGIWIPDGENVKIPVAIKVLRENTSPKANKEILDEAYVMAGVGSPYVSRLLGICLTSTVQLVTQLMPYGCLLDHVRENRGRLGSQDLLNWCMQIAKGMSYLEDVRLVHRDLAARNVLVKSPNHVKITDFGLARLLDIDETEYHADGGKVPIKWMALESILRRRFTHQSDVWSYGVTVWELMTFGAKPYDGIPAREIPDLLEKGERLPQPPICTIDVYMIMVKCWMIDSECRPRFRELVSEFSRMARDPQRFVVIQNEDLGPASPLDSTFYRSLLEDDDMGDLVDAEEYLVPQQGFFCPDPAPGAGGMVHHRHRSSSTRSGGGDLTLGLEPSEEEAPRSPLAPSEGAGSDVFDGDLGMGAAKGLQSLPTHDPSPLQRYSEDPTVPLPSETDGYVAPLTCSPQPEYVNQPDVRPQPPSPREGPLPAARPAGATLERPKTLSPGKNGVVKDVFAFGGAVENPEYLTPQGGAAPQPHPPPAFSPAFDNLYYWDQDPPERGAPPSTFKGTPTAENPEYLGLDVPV

In general, viability refers to a read-out of living cells in per cent, often relative to untreated cells. Broadly, the inhibition is the drop in the measured response relative to a control, in per cent. Turning to `COc1cccc(-c2nc(CS(=O)(=O)CC(=O)N3CCN(c4ccccn4)CC3)c(C)o2)c1`, the viability in experiment [1] is 90%; in experiment [3], 90% (inactive); in experiment [4], 81% (inactive); in [5], 90.9% (inactive); in [6] (setting [16]) it was 78.3%; in experiment [6] (setting [17]) it was 90.9%. Further, the viability in [12] is 73.3% (inactive); in experiment [13] it was 71.6% (inactive). In [2], the Her2 level was 112% (inactive). For the same molecule, in experiment [6] (H69AR cells + 2 uM doxorubicin), the differential viability (reversal) is 12.7% (inactive). The inhibition is -4% (inactive) in [7], 3.61% (inactive) in experiment [8] and 0.835% (inactive) in experiment [14]. For the same molecule, the growth inhibition in experiment [9] is 0.71% (inactive); in experiment [10], -2.45% (inactive). In experiment [11], the viability increase is -0.47% (inactive). The RAM network inhibition in [15] was 5.35% (inactive).

For `Cc1ccnc(NC(=O)C2CCCN(S(=O)(=O)c3cnc[nH]3)C2)c1` (stereo not drawn), the viability in [1] is 95.5%; in [3], 95.5% (inactive); in experiment [4] it was 94.7% (inactive); in [5], 105% (inactive); in [6] (setting [16]), 97.4%; in experiment [6] (setting [17]) it was 105%. The viability is 97.3% (inactive) in experiment [12] and 96.1% (inactive) in [13]. Further, in experiment [2], the Her2 level was 104% (inactive). Also, in experiment [6] (H69AR cells + 2 uM doxorubicin), the differential viability (reversal) was 8% (inactive). Besides, the inhibition in experiment [7] is 0.8% (inactive); in [8], -2.79% (inactive); in experiment [14], 0.925% (inactive). Also, the figures for the growth inhibition in experiment [9] and in experiment [10] were 1.41% (inactive) and -5.85% (inactive), respectively. Further, in [11], the viability increase is -1.81% (inactive). Further, in experiment [15], the RAM network inhibition was 3.67% (inactive).

In the case of `COc1cc2c(cc1OC)CN(C(=O)CSc1nc3[nH]ncc3c(=O)n1-c1ccccc1)CC2`, the viability in experiment [1] was 105%; in experiment [3], 105% (inactive); in experiment [4] it was 79.7% (inactive); in experiment [5], 91.7% (inactive); in [6] (setting [16]) it was 80.1%; in [6] (setting [17]) it was 91.7%. Further, the viability in experiment [12] is 101% (inactive); in experiment [13], 90.9% (inactive). The Her2 level in experiment [2] is 97% (inactive). The differential viability (reversal) in experiment [6] (H69AR cells + 2 uM doxorubicin) is 11.6% (inactive). For the same molecule, the inhibition is -4.93% (inactive) in experiment [7], -2.62% (inactive) in experiment [8] and 1.19% (inactive) in experiment [14]. Further, the growth inhibition in [9] is 0.33% (inactive); in experiment [10], -24.6% (inactive). In experiment [11], the viability increase was -1.5% (inactive). Besides, the RAM network inhibition in [15] is 2.58% (inactive).

Regarding `CC(NC(=O)c1cc2c(=O)n(C)c3ccccc3c2n1C)c1ccc2c(c1)OCCO2` (stereo not drawn), the viability in experiment [1] is 94.5%; in experiment [3] it was 94.5% (inactive); in experiment [4], 77% (inactive); in experiment [5], 42.7% (active); in experiment [6] (setting [16]) it was 63.6%; in experiment [6] (setting [17]), 42.7%. In addition, the figures for the viability in experiment [12] and in experiment [13] were 65.6% (inactive) and 58.2% (inactive), respectively. In [2], the Her2 level was 84% (inactive). Moreover, in experiment [6] (H69AR cells + 2 uM doxorubicin), the differential viability (reversal) is -20.9% (inactive). Moreover, the inhibition in experiment [7] is -2.18% (inactive); in [8], 1.33% (inactive); in experiment [14], 0.645% (inactive). Also, the growth inhibition in [9] is -5.51% (inactive); in experiment [10], -1.51% (inactive). Moreover, the viability increase in [11] was -4.19% (inactive). Moreover, in experiment [15], the RAM network inhibition is 3.77% (inactive).

Turning to `C=CCSc1nc2sc(C)c(C)c2c(=O)[nH]1`, the viability is 97.5% in experiment [1]; 97.5% (inactive) in experiment [3]; 83.3% (inactive) in experiment [4]; 90.7% (inactive) in experiment [5]; 80.8% in [6] (setting [16]); 90.7% in [6] (setting [17]). Besides, the viability is 109% (inactive) in [12] and 89% (inactive) in experiment [13]. Also, in [2], the Her2 level was 107% (inactive). Moreover, the differential viability (reversal) in experiment [6] (H69AR cells + 2 uM doxorubicin) is 9.9% (inactive). For the same molecule, the inhibition in [7] is -5.87% (inactive); in experiment [8], -10.3% (inactive); in [14], 1.19% (inactive). Besides, the results for the growth inhibition in experiment [9] and in experiment [10] were -7.21% (inactive) and -12.2% (inactive), respectively. The viability increase in experiment [11] was 0.97% (inactive). Besides, the RAM network inhibition in experiment [15] was 4.66% (inactive).

In the case of `O=S(=O)(c1ccccc1)N1CCN(S(=O)(=O)c2ccccc2)C1`, the viability in [1] is 83.5%; in [3], 83.5% (inactive); in [4], 97.5% (inactive); in [5], 95.8% (inactive); in experiment [6] (setting [16]), 88.7%; in experiment [6] (setting [17]) it was 95.8%. Besides, the viability in experiment [12] was 93.8% (inactive); in experiment [13] it was 93.5% (inactive). Moreover, the Her2 level in [2] is 102% (inactive). Further, the differential viability (reversal) in experiment [6] (H69AR cells + 2 uM doxorubicin) is 7.07% (inactive). For the same molecule, the inhibition in experiment [7] was -3.21% (inactive); in experiment [8], -4.5% (inactive); in experiment [14], -0.14% (inactive). For the same molecule, the values for the growth inhibition in experiment [9] and in experiment [10] were -7.65% (inactive) and 6.15% (inactive), respectively. Moreover, the viability increase in experiment [11] is -1.27% (inactive). Also, the RAM network inhibition in [15] is 3.22% (inactive).

For the molecule `Cc1ccc(C2CC(c3ccc(C)cc3)n3nc(N)nc3N2)cc1` (stereo not drawn), the viability is 95% in experiment [1]; 95% (inactive) in experiment [3]; 102% (inactive) in experiment [4]; 88.5% (inactive) in experiment [5]; 97.1% in experiment [6] (setting [16]); 88.5% in experiment [6] (setting [17]). The viability in [12] is 96.7% (inactive); in experiment [13] it was 93.1% (inactive). The Her2 level in experiment [2] is 109% (inactive). Further, the differential viability (reversal) in experiment [6] (H69AR cells + 2 uM doxorubicin) was -8.68% (inactive). For the same molecule, the inhibition in experiment [7] was -1.79% (inactive); in experiment [8], -1% (inactive); in [14], 1.34% (inactive). Further, the growth inhibition in [9] is 1.83% (inactive); in experiment [10], 12.3% (inactive). In addition, the viability increase in experiment [11] is -0.92% (inactive). Also, the RAM network inhibition in [15] was 1.75% (inactive).

`CCOC(=O)C1=C(C)N(C)C(=O)NC1c1ccccc1OC` (stereo not drawn): the viability in [1] was 97%; in [3] it was 97% (inactive); in experiment [4], 88.2% (inactive); in [5], 175% (inactive); in experiment [6] (setting [16]) it was 110%; in experiment [6] (setting [17]), 175%. Moreover, the values for the viability in experiment [12] and in [13] were 97.9% (inactive) and 93.4% (inactive), respectively. Also, in [2], the Her2 level is 88% (inactive). The differential viability (reversal) in experiment [6] (H69AR cells + 2 uM doxorubicin) was 64.2% (inactive). In addition, the inhibition in [7] is -8.24% (inactive); in experiment [8], 2.46% (inactive); in experiment [14], 0.97% (inactive). Also, the growth inhibition in [9] was -4.28% (inactive); in experiment [10], -3.44% (inactive). Also, the viability increase in [11] was 0.16% (inactive). Further, the RAM network inhibition in experiment [15] was 2.01% (inactive).

Turning to `Cc1ccc(C)c(NC(=O)CSc2nnc(-c3ccccc3)o2)c1`, the viability in [1] was 89.5%; in experiment [3] it was 89.5% (inactive); in experiment [4] it was 111% (inactive); in experiment [5], 89.6% (inactive); in experiment [6] (setting [16]), 80.1%; in experiment [6] (setting [17]), 89.6%. The results for the viability in experiment [12] and in [13] were 95.9% (inactive) and 97.2% (inactive), respectively. Also, the Her2 level in experiment [2] is 104% (inactive). Also, the differential viability (reversal) in experiment [6] (H69AR cells + 2 uM doxorubicin) is 9.51% (inactive). The inhibition was -6.4% (inactive) in [7], -4.5% (inactive) in experiment [8] and 0.49% (inactive) in experiment [14]. Moreover, the growth inhibition in experiment [9] is -4.45% (inactive); in [10], -0.695% (inactive). For the same molecule, the viability increase in [11] is 1.83% (inactive). Moreover, the RAM network inhibition in [15] was 1.79% (inactive).
